Compound activity (PubChem)
ERK AVP block = blocks ERK signaling stimulated by vasopressin. HEK293-V1b, vasopressin-stimulated pERK AlphaScreen. Potency, µM (doses to about 57.5 µM), actives largely listed as inhibitors. 72,000 compounds, 0.99% hits. AID 995; note: nearly all actives have a fitted effect of over 55% in size
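qHTS, compounds titrated on V1b-expressing HEK293 cells. Preincubation 30 min at 37C, vasopressin 25 nM for 5 min, lysis 10 min, bead incubation 5 hr at room temperature.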
HBB splice mod = alters splicing of the hemoglobin beta chain. HBB splicing reporter cell assay, activation; EGFP reporter with mutant IVS2-654 intron; response scale: normalised to 500 nM splice-correcting PNA. Potency, µM (highest dose often 46.1 µM), usual class: activators. 65,000 compounds, 0.06% hits. AID 925
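Compounds were applied for 2 days to HeLa EGFP-654 cells, 500/well in Optimem with 2% FCS. The reporter's EGFP is disrupted by mis-splicing of beta-globin intron IVS2-654. Readout: summed well GFP fluorescence from 488 nm laser scanning; reference was 500 nM antisense […] 654 PNA.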
GFP derepression = epigenetic modulators derepressing GFP locus in mouse cells; mouse C127i GFP locus derepression, cytometry, 30 h; Potency, µM (highest dose often 46.1 µM); 68,000 compounds, 0.09% hits
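Derepression screen: silenced CMV-GFP reporter in murine C127i cells, 30 h compound incubation at 37 C, washed cells imaged by laser-scanning cytometer to enumerate GFP-expressing objects of 20 to 120 um.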
IkB signaling = suppresses IkB signaling in ABC-DLBCL reporter cells | ABC-DLBCL IkBa-CBG/CBR dual luciferase ratio, 4 h; response scale: scaled: untreated 0%, proteasome inhibitor 100% | Potency, µM (series often up to 57.1 µM) | 110,000 compounds, 0.04% hits | AID 445; active = well fitted curve in the direction sought with a large enough effect in the signal ratio, not every such curve was filed as active; inconclusive = small, poorly fitted or top-dose-only effect, or a change in a side signal; the % refers to the signal ratio;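 note: the direction sought is a rising ratio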
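Luminescence ratio of IκBα-fused green versus native red beetle luciferase in OCI-Ly3 cells, 4 h post-doxycycline with compound; red signal alone, scaled from basal (0%) to zero light (-100%), flagged nonspecific or cytotoxic effects.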
CRE-bla Fsk = CRE-bla signaling modulation under forskolin stimulation | CHO CRE-bla reporter (cAMP response element driving beta-lactamase), forskolin EC10, beta-lactamase ratio | Potency, µM (doses to about 38.2 µM), hits mostly activators | 71,000 compounds, 2.5% hits | AID 662; active = well fitted activation curve with a large enough effect in the signal ratio, with a control signal flat, not every such curve was filed as active; inconclusive = small, poorly fitted or top-dose-only effect, or effect the other way, or a change in a side signal; the % refers to the signal ratio
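CHO CRE-bla cells, overnight plating in Opti-MEM with 0.5% dialyzed FBS; cpd titration + EC10 NKH 477, 3 h 37 °C; CCF4 2 h RT; ex 405/em 460 vs 530 ratio → %Activity, AC50.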
Each line names hits and unclear results; the compound was inactive in the other large screens. Many of the other results were omitted from the sample, so hits are more common in it than they were. Unless noted, calls come from the whole dose curve; as a rule, active = well fitted curve in the direction sought with a large enough effect; inconclusive = small, poorly fitted or top-dose-only effect, or another doubt; inactive = no such curve, though single readings can be large; an effect the other way counts as inactive or inconclusive.

COc1ccc(-c2nc(C#N)c(N3CCCCCC3)o2)cc1OC	ERK AVP block inconclusive, CRE-bla Fsk 1.3µM
COC(=O)C1(C)C=CC2(CCCCC2)N1C(=O)c1ccccc1 (configuration not stated)	none (no result: GFP derepression, IkB signaling)
O=c1c2ccccc2nc(-c2ccccc2)n1CCN1CCOCC1	none
COc1ncc2nc(-c3cccs3)c(=O)n(CCC#N)c2n1	CRE-bla Fsk 7.9µM
C=CCn1c(SCC(=O)NCC2CCCO2)nc2scc(-c3ccco3)c2c1=O (configuration not stated)	CRE-bla Fsk 6.3µM
OCCNc1nc(-c2cccnc2)nc2ccccc12	CRE-bla Fsk 4µM
Cc1cc(C(=O)CSc2nnc(N)s2)c(C)n1CCc1ccc(Cl)cc1	IkB signaling inconclusive
CCSc1sccc1C1C(C#N)=C(N)N(c2cccnc2)C2=C1C(=O)CCC2 (configuration not stated)	ERK AVP block 32µM
CCOc1cc2c(C#N)c(N3CCOCC3)nc(N)c2c(N)n1	ERK AVP block 16µM, CRE-bla Fsk 2.5µM
COc1ccccc1OCCSc1nc2ccccc2c(=O)[nH]1	CRE-bla Fsk 10µM
CN1C(=O)c2ccccc2Sc2ccc(NC(=O)N3CCN(c4ccccc4F)CC3)cc21	none (no result: ERK AVP block, HBB splice mod, GFP derepression, CRE-bla Fsk)
C=CCc1c(C)nc(SCc2nc3ccccc3c(=O)[nH]2)[nH]c1=O	IkB signaling inconclusive, CRE-bla Fsk 10µM
CCN(CC)S(=O)(=O)c1ccc2c(c1)nc(SCc1nc3ccsc3c(=O)[nH]1)n2CC	ERK AVP block inconclusive, IkB signaling inconclusive, CRE-bla Fsk 5µM
CN(C)C(=O)c1ccc(-c2cc(NCc3ccccc3)ncn2)cc1	CRE-bla Fsk inconclusive
CN(C)c1ncnc2ccc(-c3cccc(NS(C)(=O)=O)c3)cc12	ERK AVP block inconclusive, CRE-bla Fsk 10µM
COc1ncc2nc(-c3ccc(F)cc3)c(=O)n(Cc3cccs3)c2n1	CRE-bla Fsk inconclusive
COc1ccccc1N1CCN(S(=O)(=O)c2cccc3nsnc23)CC1	none
Cc1ccc(-c2nn3c(-c4ccco4)nnc3c3ccccc23)cc1S(=O)(=O)N1CCOCC1	ERK AVP block inconclusive, CRE-bla Fsk inconclusive
COc1ccccc1N1CCN(C(=O)C(CCSC)NS(=O)(=O)c2ccc3c(c2)oc(=O)n3C)CC1 (configuration not stated)	none (no result: ERK AVP block, HBB splice mod, GFP derepression, CRE-bla Fsk)
Cc1nc(NCCN2CCOCC2)c2oc3ccccc3c2n1	CRE-bla Fsk inconclusive
COc1ccc(N2CCN(Cc3nc4c(c(=O)[nH]c(=O)n4C)n3CCCc3ccccc3)CC2)cc1	CRE-bla Fsk 10µM
Cn1c(=O)[nH]c(=O)c2c1nc(CN1CCN(c3cccc(Cl)c3)CC1)n2CCN1CCOCC1	none
CCCC(=O)Nc1cc(-c2nn(C)c(=O)c3ccccc23)ccc1OC	CRE-bla Fsk 12.6µM
C=C(CC(=O)O)C(=O)O (tested in a mixture with another compound)	none
Nc1ccc(-n2c(N)c(C(=O)NCc3ccc4c(c3)OCO4)c3nc4ccccc4nc32)cc1	CRE-bla Fsk 12.6µM
CCC(=O)Nc1cc(-c2nn(C)c(=O)c3ccccc23)ccc1OC	CRE-bla Fsk 12.6µM
CN1CCN(c2nc(-c3ccc4c(c3)OCO4)nc3ccccc23)CC1	CRE-bla Fsk inconclusive
Cn1cccc1Cc1nnc(SCC(=O)Nc2ccc3c(c2)OCO3)n1CCc1ccccc1	ERK AVP block 15.8µM
COc1cc2ccccc2cc1C(=O)Nc1cccnc1	CRE-bla Fsk inconclusive
COc1ccc(C(=O)NNc2ncnc3c2cnn3-c2ccc(C)cc2C)cc1	none (no result: ERK AVP block, HBB splice mod, GFP derepression, CRE-bla Fsk)
Cc1csc2nc(CSc3nncn3-c3ccccc3)c(Br)n12	CRE-bla Fsk inconclusive
COC(=O)c1ccc(NC(=O)CC2C(=O)N(c3cccc(C)c3)C(=O)N2Cc2ccco2)cc1 (configuration not stated)	none (no result: ERK AVP block, HBB splice mod, GFP derepression, CRE-bla Fsk)
CN(Cc1ccccc1)c1ncnc2c1cnn2-c1ccccc1	ERK AVP block inconclusive, CRE-bla Fsk 10µM
COc1ccc(C2C(C(=O)Nc3ccccc3)=C(C)Nc3nc(-c4ccc(Cl)cc4)nn32)cc1 (configuration not stated)	none (no result: ERK AVP block, HBB splice mod, GFP derepression, CRE-bla Fsk)
COc1ccc(OC)c(NC(=O)CSc2nc3c(c(=O)n(C)c(=O)n3C)n2C)c1	CRE-bla Fsk 2µM
